Screening results: PubChem, National Center for Advancing Translational Sciences (NCATS)
Pf Dd2 inh: Plasmodium falciparum Dd2 growth inhibition | AID 1347417 | 120,000 tested, 4.3% active | Potency, µM (top dose mostly 28.9 µM), usual class: inhibitors | P. falciparum Dd2 growth, SYBR Green, 72 h; active means well fitted inhibition curve with a large enough effect; further: nearly all actives have a fitted effect of over 65% in size
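Readout: SYBR Green fluorescence, 485 nm excitation, 535 nm emission, after ~16 h lysis at 37C. Before that, Dd2-infected red cells (2.5% hematocrit) grew 72 h with compound, 29 uM top final concentration.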
Each line names hits and unclear results; the compound was inactive in the other large screens. This is one part of a sample in which hits are shown more often than they occur.

COc1cc(OC)c(OC)cc1CN1CCc2nc(Nc3ccc4c(c3)OCCO4)ncc2C1	Pf Dd2 inh 10µM
CCCCn1cc(S(=O)(=O)c2cccc(C)c2)c(=O)c2cc(F)c(N3CCOCC3)cc21	none
CCC(CC)C(=O)N1CCC(Oc2nccnc2N(C)C)C1 (configuration not stated)	none
Cc1ccc(S(=O)(=O)N2CCN(C3CCN(CCC(C)C)C3=O)CC2)cc1Cl (configuration not stated)	Pf Dd2 inh 4µM
COc1ccc(CCc2nc3nccc(-c4ccc(F)cc4)n3n2)cc1OC	none
COC(=O)[C@H](Cc1ccc(OC)cc1)NC(=O)[C@H]1CN(C(=O)c2ccc(N(C)C)cc2)CCN1C(=O)c1cccs1	Pf Dd2 inh 0.14µM
COC(=O)[C@@H]1Cc2c([nH]c3ccccc23)[C@H]2C[C@H](NCCO)C[C@@H](c3ccccc3)N21	none
O=C(CC1CCN(C(=O)c2ccc(F)cc2)C1)NC1CC1 (configuration not stated)	none
COc1cccc(CCC2CCCN(C3CCN(Cc4cccnc4)CC3)C2)c1 (configuration not stated)	Pf Dd2 inh 8.9µM
COCc1cc(C[C@@H]2C[C@H](NC(=O)CC(C)(C)C)C2(C)C)no1	none
CCNC(=O)Nc1ccc2c(c1)CN(Cc1ccccc1OC)C(=O)C(C)O2 (configuration not stated)	none
Cc1nc2n(c1C(=O)NCC1CC1)CCC(Nc1ccc(F)cc1)C2 (configuration not stated)	none
CN(Cc1cnn(C)c1)C(=O)c1csc2nc(-c3ccc(C(F)(F)F)cc3)cn12	none
O=C(NCCc1cccnc1)c1ccc(-c2nnc3ccc(NC(=O)C4CCC4)cn23)cc1	Pf Dd2 inh 0.4µM
CCc1nc2c(c(-c3ccc(Cl)cc3)n1)CCN([S+](=O)([O-])c1cccc(OC)c1)CC2	Pf Dd2 inh 13µM
CC(=O)N1CCCN(Cc2nnc(C(=O)N3CCC[C@@H]3c3cccc(F)c3)n2-c2cccnc2)CC1	none
COCCN1C(=O)c2ccccc2C(C(=O)Nc2nnc(C(C)C)s2)C12CCCCC2 (configuration not stated)	Pf Dd2 inh 11µM
c1cncc(-c2cc(-c3cccc4cc[nH]c34)cn3cncc23)c1	Pf Dd2 inh 10µM
CCOCC(=O)N1C[C@@H]2CCCN3CCC[C@@H]([C@H]23)[C@H]1CCCC(=O)NCC1CC1	none
CCCNC(=O)N1CCc2cc(OC)c(OC)cc2C1CNC(=O)c1ccccc1C (configuration not stated)	Pf Dd2 inh 8.91µM
CCS(=O)(=O)N1[C@H]2CC[C@@H]1c1cnc(-c3ccc(F)cc3)nc1C2	none
NC(=O)[C@@H]1CN(C(=O)CC2CCCC2)C[C@H]1COc1ccccc1	none
Cc1ccc(NC(=O)N2CCC(OC3CCN(S(C)(=O)=O)CC3)CC2)c(C)c1	none
Cn1cc(-c2cc3c(ccn3Cc3ccncc3)c(N3CCOCC3)n2)cn1	none
CCN(Cc1nccn1C)C(=O)c1ccc(N2CCC(N(C)C)C2)nc1 (configuration not stated)	none
COC(=O)c1ccc(CN2C(=O)[C@@H]3C[C@@H](O)CN3C3(CN(CC4CCCCC4)C3)C2=O)cc1	none
CCn1cc(CNCc2ccc(OCC(O)CN3CCSCC3)c(OC)c2)cn1 (configuration not stated)	none
COc1ccc(C(=O)NCCc2noc(-c3ccncc3)n2)cn1	Pf Dd2 inh 2.5µM
COc1ccc(-c2noc(CN3CCN(c4cccc(Cl)c4)CC3)n2)cc1	none
CC(C)c1nc(CNC(=O)c2ccc(NC[C@H]3C[C@H]4C=C[C@H]3C43CC3)nc2)no1	none
NCCn1cc(C(=O)N2CCC[C@H]2c2nc(-c3ccccn3)no2)nn1	none
CC#CCn1cc2c3c(cccc31)[C@H](CC(C)C)N[C@H](C(=O)N1CCOCC1)C2	none
O=C1N[C@H](CC(=O)N2CCC(c3nc4ccccc4[nH]3)CC2)C(=O)Nc2ccccc21	none
Cc1ccc(C2NC(=O)N(CC(=O)N(C)c3cccc(C)c3)C3=C2C(=O)OC3)cc1 (configuration not stated)	none
CCOC(=O)c1cccc(NC(=O)c2cc3c(-c4cccc(OC)c4)nn(C)c3s2)c1	none
COCC(=O)NC[C@H]1O[C@@H](CC(=O)NCc2ccc(F)cc2)[C@H](O)[C@@H]1O	none
CCn1cc(-c2ccc(Cl)cc2)cc1C(=O)N1CCCN(C)CC1	none
COc1ccccc1CNC(=O)c1ccc(-c2nc(CN3CCc4ccccc43)c(C)o2)cc1	Pf Dd2 inh 10µM
COc1cccc(CN2C(=O)C3(SCC(=O)N3c3ccc(C(C)C)cc3)c3ccccc32)c1 (configuration not stated)	none
O=C(c1ccco1)c1cn(CCOc2ccc(F)cc2)c2ccccc12	Pf Dd2 inh 1.3µM
O=S(=O)(N[C@H]1CO[C@H]2[C@@H]1OC[C@@H]2n1nnnc1Oc1ccc(-n2cncn2)cc1)c1cccs1	none
COCCN1CCOC[C@H]2CCN(C(=O)c3cccc4[nH]ccc34)C[C@H]21	none
CNC(=O)c1ccc(CN2CC3(CCN(C(C)=O)CC3)CC2C(=O)O)o1 (configuration not stated)	none
CN[C@@H](CO)C(=O)NCc1nc(-c2cccc(F)c2)c(-c2ccccn2)[nH]1	none
O=C(c1ccc(Cl)cc1)N1CC2(CCN(Cc3cccnc3)CC2)Cc2ccccc21	none
COc1ccc(-c2nc(C3CC(=O)N(C4CCCCC4)C3)no2)c(C)c1 (configuration not stated)	none
O=C1CN(C(=O)CCC(=O)N2CCc3nc4cc(-c5ccccc5)[nH]n4c(=O)c3C2)c2ccccc2N1	none
CC(C)NC(=O)C1CCCN(c2ncnc3onc(-c4ccc(F)cc4)c23)C1 (configuration not stated)	none
COCCNC(=O)[C@@H]1Cc2cn(Cc3ccccn3)c3cccc(c23)[C@H](CC(C)C)N1	none
O=C(NCc1ccc(F)cc1)c1ccc(Nc2nc3ccccc3n3nnnc23)cc1	none
COc1cc(F)ccc1CN1CCCC12Cc1ccccc1CNC2=O (configuration not stated)	none
COc1ccc(NC(=O)O[C@@H]2CC[C@]3(C)C(CC[C@@H](O)[C@H]3CC(=O)N3CCC[C@H]3CO)[C@]2(C)CO)cc1 (some centres not stated)	none
O=C(NCc1ccc(F)cc1)c1nc(-c2ccc(Cl)cc2Cl)c2ccccn12	none
COc1cc(OC)cc(-c2onc(C)c2C(=O)NC(C)c2ccccc2)c1 (configuration not stated)	none
Cc1cc(Cn2cc3c4c(cccc42)[C@H](CC(C)C)N[C@H](C(=O)NCc2nccs2)C3)no1	none
O=C(NCc1ccco1)c1ccc(Cn2c(SCc3ccccc3)nc3cccnc32)cc1	none
C[C@H]1[C@@H]2[C@H]3OC(=O)[C@@H](C)[C@@H]3CC[C@@]2(C)CC[C@@H]1NC(=O)C1CCCCC1	none
COc1cccc(CN2C(=O)OC3(CCN(C(=O)C4CCC4)CC3)C2(C)c2cccnc2)c1 (configuration not stated)	none
CCNC(=O)NC[C@@H]1C=C(C)[C@H](CC(=O)NCc2ccccn2)C[C@H]1C(C)C	none
CC(C)c1cccc(NC(=O)CN2C(=O)NC(c3ccccc3Cl)C3=C2COC3=O)c1 (configuration not stated)	none
C=CCNc1nc(C)nc2c1CCN(C(=O)Cc1nnc(N)s1)CC2	none
O=C(NC1C[C@H]2CC[C@@H](C1)N2C(=O)COc1ccc(F)cc1)c1ccncc1 (some centres not stated)	none
